USP10 inh: human USP10 deubiquitinase inhibition; Q14694; purified USP10, Ub-rhodamine fluorescence, 60 min; inhibition, % at 20 µM; 47,000 compounds, 1.1% hits; AID 1645856
USP7 inh: blocks human USP7 ubiquitin-rhodamine cleavage; Q93009; purified USP7, Ub-rhodamine cleavage fluorescence; inhibition, % at 20 µM; 47,000 compounds, 0.3% hits; AID 1645854
OTUD3 inh: blocks human OTUD3 ubiquitin-rhodamine cleavage | Q5T2D3 | purified OTUD3, Ub-rhodamine fluorescence, 2 h | inhibition, % at 25 µM | 47,000 compounds, 0.7% hits | AID 1645858
UCHL1 inh: human UCHL1 deubiquitinase inhibition; 47,000 compounds, 0.2% hits; P09936; inhibition, % at 20 µM; purified UCHL1, Ub-rhodamine cleavage fluorescence
USP8 inh: human USP8 deubiquitinase inhibition; purified USP8, Ub-rhodamine cleavage fluorescence, 30 min; P40818; 47,000 compounds, 4.2% hits; inhibition, % at 20 µM
A number is an active result; n = inactive. In the library only some 5% were active in any assay of this set; here they are far more common. Rule as the data show it: active = inhibition above about 30%; inactive = the rest.

SMILES	USP10 inh	USP7 inh	OTUD3 inh	UCHL1 inh	USP8 inh
Cc1cccc(CNC(=O)C2CCCN(S(=O)(=O)N3CCOCC3)C2)c1 (stereo not drawn)	n	n	n	n	n
Cc1ncc(C(=O)N2CCOC(c3ccc(Nc4ccc(F)cn4)cn3)C2)c(C)n1 (stereo not drawn)	n	n	n	n	n
COC(=O)c1cn(CC(=O)N2CCCc3ccccc32)c2ccccc12	n	n	n	n	n
CC(NC(=O)CSc1nnc2n(-c3ccccc3)c(=O)c3ccccc3n12)c1ccccc1 (stereo not drawn)	n	n	n	n	36
CCCC(=O)N1CCCC(c2nnc(C(=O)Nc3ccc(F)cc3)s2)C1 (stereo not drawn)	n	n	n	n	n
CC(C)c1ccc(NC(=O)COC(=O)c2ccc(NS(=O)(=O)c3ccc4c(c3)OCCO4)cc2)cc1	51	n	n	n	n
O=C(c1cccnc1)N1CCC2(CC1)CC1(CO2)Nc2ccccc2-n2cccc21 (stereo not drawn)	n	n	n	n	92.9

Source: PubChem BioAssay
